Sampled rows, rich in hits. Any-hit rate of the full collection: about 21%.
Pf growth 96h: inhibits malaria parasite growth, 96 h; Potency, µM (series often up to 28.7 µM), inactives show top-dose activity change, negative = inhibition, hits mostly inhibitors; P. falciparum luciferase reporter growth, 96 h; 320,000 tested, 6.9% active; AID 504834; also: potency is read from the fitted curve at half-maximal effect; % is scaled to controls: 0 for no effect and ±100 for the full control effect
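P. falciparum expressing integrated firefly luciferase, in erythrocytes at 2% hematocrit, 0.05% parasitemia, incubated with compounds 96 h at 37 C, 5% CO2. Growth inhibition read as loss of luminescence; two-generation exposure targets delayed-death apicoplast inhibitors.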
Pf growth 48h: P. falciparum growth inhibition at 48 hours (one generation); Potency, µM (top dose mostly 28.7 µM), for inactives: at the highest dose activity change, negative = inhibition, actives largely listed as inhibitors; P. falciparum luciferase growth in erythrocytes, 48 h; 310,000 tested, 5.9% active; also: potency is read from the fitted curve at half-maximal effect; % is scaled to controls: 0 for no effect and ±100 for the full control effect
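Here the parasites carry a stable luciferase gene and grow inside erythrocytes in Albumax-based RPMI medium with compound for one erythrocytic cycle. Activity is scored as loss of luminescent signal.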
AMA1 RON2 block: AMA1-RON2 (P. falciparum) interaction inhibition; 360,000 tested, 0.2% active; AlphaScreen AMA1-biotinylated RON2 peptide binding; Potency, µM (series often up to 58.2 µM), for inactives: at the highest dose activity change, negative = inhibition, hits mostly inhibitors;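 also: potency is read from the fitted curve at half-maximal effect; 0% = vehicle wells and -100% = peptide control; nearly all actives have a fitted effect of over 45% in size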
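AMA1 (3D7) with his tag at 25 nM final met compounds first, then biotinylated RON2 peptide at 25 nM; detection used donor plus acceptor beads, 10 µg/mL apiece, read by AlphaScreen after 30 min at room temperature.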
HCV inh: blocks hepatitis C virus; Huh7.5.1 HCVcc-Cre infection, luciferase reporter, 44 h; Potency, µM (top dose mostly 41.8 µM), for the others: top-dose activity change, negative = inhibition, actives largely listed as inhibitors; 340,000 tested, 3.4% active; AID 651820; also: potency is read from the fitted curve at half-maximal effect; % is scaled to controls: 0 for no effect and ±100 for the full control effect
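Compounds are dispensed onto cells plated 4 h earlier at 1,000 per well, with HCVcc-Cre virus (about 0.5 moi) added next. Following 44 h of culture, luminescent signal is measured for 15 sec after 15 min with substrate at room temperature.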
Shiga inhibitor: inhibitors of Shiga toxin in Vero cells | Vero cells, Shiga toxin protein synthesis inhibition reporter | inhibition, % at 38.7 µM | 290,000 tested, 9.2% active; in the data active = inhibition mostly above about 28%, no sharp cut-off; inactive = mostly below about 43%; also: 0% is about no effect
CHX counter: counter-screen for Shiga toxin inhibitors: cycloheximide protein synthesis inhibition | cell reporter, cycloheximide protein synthesis inhibition counterscreen | max response, % | 300,000 tested, 12% active | AID 2314; in the data active = max response mostly above about 13%, no sharp cut-off; inactive = mostly below about 14%; also: read at 38.3 µM for the half of the compounds with a filed dose; 0% is about no effect
* = called active by the depositor; i = inactive; u = inconclusive; x = no result shown; [ ] = remark or other dose. Unless noted, calls follow the shape of the dose curve; as a rule, active = well fitted curve in the direction sought with a large enough effect; inconclusive = small, poorly fitted or top-dose-only effect, or another doubt; inactive = no such curve, though single readings can be large; an effect the other way counts as inactive or inconclusive.

SMILES	Pf growth 96h	Pf growth 48h	AMA1 RON2 block	HCV inh	Shiga inhibitor	CHX counter
Cc1nnn(C23CC4CC(CC(CC(=O)Nc5cccc(F)c5)(C4)C2)C3)n1	4.7%	u	-8.1%	-2.3%	-5.7	-2.3
O=[N+]([O-])c1ccc(N2CCN(c3ccccc3O)CC2)c(Cl)c1	u	u	u	u	133.1*	47.7*
Cc1ccc(CN(C(=O)c2csnn2)C(C(=O)NC2CCCC2)c2ccccn2)cc1 (stereo not drawn)	4.3%	u	6.2%	-16.7%	-4.2	5.0
N#CC1=C(N)Oc2n[nH]c(-c3cccnc3)c2C1c1ccc([N+](=O)[O-])o1 (stereo not drawn)	u	-7.1%	11.2%	4.6%	53.7	20.4*
CCN(CC)Cc1cc(C(=O)O)c(C)o1	u	40.7%	14.0%	16.8%	53.3*	13.4*
Cc1sc[n+](CC(=O)c2ccc(Br)cc2)c1C	8.0%	13.5%	-7.3%	-1.9%	-1.1	7.4
CCOC(=O)c1c(C)nc2c(C)cccn12	x	-0.3%	1.7%	17.4%	24.4	5.2
CC(OC(=O)Cc1ccsc1)C(=O)Nc1ccc(Cl)cn1 (stereo not drawn)	-17.9%	-49.0%	0.1%	22.4µM*	x	x
C#CCOCCOCCOCCNc1nc(N2CCN(C(=O)Cn3cc(CCO)nn3)CC2)nc(N2CCN(C(=O)[C@H]([C@@H](C)O)n3cc(CCCCN)nn3)CC2)n1	-7.3%	17.4%	-2.4%	-3.1%	-17.4	-3.5
CCOC(=O)c1c(C)[nH]c(C(=O)COC(=O)CCSc2ccccc2)c1C	119.2%	90.3%	4.0%	-3.9%	60.0*	46.0*
O=C(O)COc1cccc(/C=C2/SC(=S)N(Cc3ccccc3)C2=O)c1	u	3.0%	-28.3%	-1.5%	-1.2	-2.3
Cc1sc(NC(=O)c2ccccc2)c(C(=O)c2ccccc2)c1C	11.7µM*	0.0%	-1.4%[11.6 µM]	-12.8%	-0.7	6.7
CCOC(=O)C1CCN(C(=O)C(C)c2ccc([N+](=O)[O-])cc2)CC1 (stereo not drawn)	-11.8%[5.75 µM]	0.4%	11.5%	12.9%	18.8	6.2
COc1nc(NCCC2=CCCCC2)nc(OC)n1	u	10.4µM*	u	-3.6%	5.8	12.1
Cn1c(=NC(=O)c2cccc([N+](=O)[O-])c2)sc2ccccc21	i	i	-1.1%	29.4%	118.7*	26.9*
c1ccc(-n2ncc3c2ncn2nc(-c4ccco4)nc32)cc1	x	111.8%	17.5%	-16.7%	45.6*	38.0*
C=CCN=C1S/C(=C\c2ccc(N(C)C)cc2)C(=O)N1CC=C	-51.0%	-11.6%	-0.4%	u	59.1*	45.3*
Cc1nnc(-c2ccc(N3CCOCC3)c([N+](=O)[O-])c2)o1	-8.9%	-1.1%	-0.2%	-6.9%	x	x
CN(C)C(CNC(=O)CNC(=O)c1ccc2ccccc2c1)c1ccccc1 (stereo not drawn)	-24.6%	3.9%	-3.2%	-4.0%	-7.8	-2.6
CN(CC(=O)Nc1ccc(F)cc1)C(=O)COC(=O)CNC(=O)c1sc2ccccc2c1Cl	-2.1%	60.6%	1.2%	-3.4%	x	x
COc1ccc(N2CCN(C(=O)c3oc4ccccc4c3NC(=O)Cc3ccc(OC)c(OC)c3)CC2)cc1	38.4%	u	u	u	-10.5	-2.7
CN(C(=O)COC(=O)c1cccnc1Nc1ccccc1F)C1CCS(=O)(=O)C1 (stereo not drawn)	91.2%	76.3%	4.4%	5.1%	64.9*	28.0*
COC(=O)c1cnc(SCc2ccc(Cl)cc2)n1C	42.5%	59.7%	-1.2%	-7.4%	65.4*	46.7*
CCc1ccccc1NC(=O)c1cnn(-c2ccccc2)c1C	u	-0.1%	-17.4%	2.4%	35.9*	16.2*
O=C(O)C1C2C=CC(C2)C1C(=O)Nc1ccc2c(c1)OCCO2 (stereo not drawn)	x	30.7%	20.8%	14.5%	112.8*	79.5*
O=[N+]([O-])c1ccccc1/C=N/n1c(C2CCCCC2)n[nH]c1=S	17.3%	19.5%	21.4%	1.1%	86.9	34.4*
Cc1c(C(=O)N/N=C/c2ccc(O)cc2)sc(=S)n1C	28.7%	51.3%	13.5%	23.9%	-7.5	-4.1
OCCC1CN(CC#Cc2ccccc2)CCN1Cc1ccccc1F (stereo not drawn)	11.7µM*	-11.2%	-9.7%	20.3%	3.9	-2.7
COC(=O)c1ccccc1NC(=O)NCc1ccncc1	13.1µM*	-1.8%	-9.0%	1.0%	-6.2	4.2
COc1ccc(Nc2nc(N3CCCCC3)nc3ccccc23)c(OC)c1	-89.2%	x	18.0%	u	-13.9	-3.4
